# Experimental data published in PubChem BioAssay (NCI).
# Compounds without any hit were thinned out: in the full panel of roughly 83,000, 20% have a hit.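 Values shown are percent growth following 48 h exposure of cells in 96-well plates to a single concentration of compound; below 10 was considered active.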 A number with no mark means an inactive call. The source made the active and inactive calls.
# System: HL-60(TB) leukemia
# Experiment: NCI-60 one-dose screen, 48 h (100 = growth as untreated, 0 = no growth, -100 = all killed)
# Settings: 10 µM unless noted
row,SMILES,growth
1,CC1=NN(c2ccccc2)C(=O)C1C(=O)c1ccccc1 (stereo not given),68.5%
2,Cn1cc(CC2CC(=O)N(c3ccccc3)C2=O)sc1=NC(=O)c1ccccc1 (stereo not given),114%
3,C=Cc1nn2c(CCC(=O)c3nc4ccccc4[nH]3)nnc2s1,104%
4,O=C(Nc1ccccc1O)c1ccc(CNc2ccnc(C(F)(F)F)c2)cc1,-32.9% (active)
5,Oc1ccc(CCC2CCNc3ccccc32)cc1 (stereo not given),86.9%
6,COC(=O)c1c2c(c(C)[n+]([O-])c1C)C(=O)C=C(NCc1ccccc1)C2=O,-31.4% (active)
7,CC1(O)CCC2CC3OC3(C)CCC3OC3(C)CCC1C2(C)C (stereo not given),120%
8,Clc1ccccc1N=Cc1ccc2c(c1)OCO2,94.6%
9,O=C(NC1CCC(Br)CC1)C1CCCC(S(=O)(=O)NC2CCCCC2)C1 (stereo not given),4.46% [25 µM] (active)
10,COc1ccc(N(C)c2ncnc3occ(C)c23)cc1,-34.9% (active)
11,O=C1NCCc2c1noc2-c1ccccc1,102%
12,O=C(O)CCCN1C(=O)/C(=C/c2cn(-c3ccccc3)nc2-c2ccc([N+](=O)[O-])cc2)SC1=S,83.4%
13,O=C1/C(=C/c2ccc(F)cc2)CN(C(=O)C(Cl)Cl)C/C1=C\c1ccc(F)cc1,-34% (active)
14,Cc1ccc(NC(=O)c2sc3nc(C)c(C(=O)c4ccccc4)cc3c2N)cc1,84.2%
15,O=C(CCCCNC(=O)c1cc(=O)c(O)co1)Nc1ccccc1,54.7%
16,CC(C)C1=C[C@@]23CC[C@@H]4[C@](C)(CCC[C@@]4(C)C(=O)OCC#CCN4CCCC4)[C@H]2C[C@@H]1[C@H]1C(=O)OC(=O)[C@H]13,95.7%
17,CN(C)c1ccc([C@@H](C(=O)Nc2cccc([N+](=O)[O-])c2)N(C(=O)c2cc3ccccc3[nH]2)c2cccc([N+](=O)[O-])c2)cc1,97.8%
18,O=C(O)c1ccc(-c2nn(-c3ccc(C(F)(F)F)cc3)cc2CNc2ccc(Oc3ccccc3)cc2)cc1,35.5%
19,CC(C)OCC(CCl)OC(=O)Nc1ccccc1 (stereo not given),97.3%
20,O=C(Nc1ccncc1)C(=O)c1cn(S(=O)(=O)c2cccc3ccccc23)c2ccccc12,64%

row,SMILES,growth
1,COc1ccc2c(c1)CC/C(=C\c1ccc(OCC(=O)Nc3nc4ccccc4s3)cc1)C2=O,87.6%
2,O=C(/C(=N/O)S(=O)(=O)c1ccccc1)c1cccs1,90.9%
3,C=C(C(=O)c1ccccc1)C(NC(C)(C)C)c1ccccc1 (stereo not given),-14.7% (active)
4,CC(C)Nc1cc(-c2c[nH]c(C(=O)N[C@H](CO)c3cccc(Cl)c3)c2)c(Cl)cn1,3.3% (active)
5,O=C1/C(=C/c2ccccc2)Oc2ccc(O)c(I)c21,95.4%
6,COc1ccc(C(=O)Nc2cccc(-c3cc(=O)c4c(OC)c(OC)c(OC)cc4o3)c2)cc1,44.8%
7,CCCC[C@@H](C=O)NC(=O)[C@H](CC(C)C)NC(=O)[C@H](CC(C)C)NC(=O)OCc1ccccc1,-30.1% (active)
8,COc1cc(-c2nc(-c3nnc(-c4cccnc4)o3)c3ccccn23)cc(OC)c1OC,95.7%
9,c1ccc2nc(N3CCOCC3)c(N3CCCCC3)nc2c1,98.9%
10,Cc1ccc(-c2nc(/C=N/Nc3cc(C)nc4ccc(Cl)cc34)c(C)o2)cc1,-19.6% (active)
11,O=c1cc(-c2ccccc2)[nH]c(=S)[nH]1,104%
12,Cc1ccccc1CNC(=O)C1CN(c2ccc(Cl)cc2)N(c2ccc(Cl)cc2)C1=O (stereo not given),94.7%
13,CN1C(=O)/C(=C/c2ccc(C(=O)Nc3ncc(Cc4cc(Cl)ccc4Cl)s3)cc2)SC1=S,91%
14,O=C1c2ccccc2C(=Cc2ccccc2)c2ccccc21,-1.29% (active)
15,CS(=O)(=O)N(c1cc(-c2ccc3ncnc(Nc4ccc(F)c(Cl)c4)c3c2)cnc1Cl)S(C)(=O)=O,20.4%
16,Cc1cc(C(=O)CCCC(=O)c2cc(C)c(O)c(C)c2)cc(C)c1O,84.6%
17,Cn1cc(-c2nc(-c3c[nH]c4ccncc34)cs2)c2cc(F)ccc21,-55.3% (active)
18,O=[n+]1ccn([O-])c2ccccc21,118%
19,COC(=O)c1[nH]c(=O)c(C#N)c(C(=O)OC)c1C(=O)c1ccccc1,94.8%
20,Cc1cccc(/C=C2\CN(C(=O)OC(C)(C)C)C/C(=C\c3cccc(C)c3)C2=O)c1,90.2%
